Results: PubChem BioAssay AID1159580 (chemical genetic matrix, 2015)
Where “and” joins values, the source holds several entries; their conditions need not be identical. Equal entries are not always repeated. Out of some 5,500 compounds screened, about 2,000 (36%) were called active. Not shown: some 18% with an inconclusive outcome. No stated cut-off is given here; in the data, active means normalized growth mostly below about 0.91 (no sharp cut-off); inconclusive means no clear call, values can overlap the other calls; inactive means mostly above about 0.92. The list shows a part of the results.

Test: chemical genetic growth profiling, strain panel (AID 1159580);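 further: tested at 20 µM; growth read once vehicle control cultures reached saturation at 30 °C; 1 = growth at the plate median or of vehicle wells; lower values mean less growth of the strain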
Conditions: S. cerevisiae deletion strains, growth OD

Measured: normalized growth

Oc1c(Br)cc(Br)c2cccnc12
active: locus YAL013W, strain DEP1, active compounds read low 0.0586 | locus YAL021C, strain ccr4, active compounds read low 0.0663 | locus YAL026C, strain drs2, active compounds read low 0.0631 | locus YAL030W, strain snc1, active compounds read low 0.055 | locus YBL061C, strain skt5, active compounds read low 0.0586 | locus YBR009C, strain hhf1, active compounds read low 0.0623 | locus YBR021W, strain FUR4, active compounds read low 0.0949 | locus YBR023C, strain chs3, active compounds read low 0.0634 | locus YBR171W, strain sec66, active compounds read low 0.0756 | locus YBR229C, strain ROT2, active compounds read low 0.0506 | locus YBR231C, strain swc5, active compounds read low 0.0629 | locus YBR279W, strain paf1, active compounds read low 0.0612 | locus YCL011C, strain gbp2, active compounds read low 0.0575 | locus YCL016C, strain dcc1, active compounds read low 0.0701 | locus YCL029C, strain bik1, active compounds read low 0.07 | locus YCL061C, strain MRC1, active compounds read low 0.0647 | locus YCL069W, strain vba3, active compounds read low 0.0645 | locus YCR088W, strain abp1, active compounds read low 0.0595 | locus YDL005C, strain med2, active compounds read low 0.0726 | locus YDL035C, strain GPR1, active compounds read low 0.0512 | locus YDL040C, strain nat1, active compounds read low 0.0563 | locus YDL074C, strain BRE1, active compounds read low 0.0885 | locus YDL101C, strain DUN1, active compounds read low 0.0585 | locus YDL134C, strain PPH21, active compounds read low 0.0526 | locus YDL185W, strain tfp1, active compounds read low 0.0677 | locus YDL192W, strain arf1, active compounds read low 0.0671 | locus YDR001C, strain nth1, active compounds read low 0.0572 | locus YDR069C, strain doa4, active compounds read low 0.0693 | locus YDR101C, strain arx1, active compounds read low 0.0674 | locus YDR137W, strain rgp1, active compounds read low 0.107 | locus YDR150W, strain NUM1, active compounds read low 0.0621 | locus YDR159W, strain sac3, active compounds read low 0.0892 | locus YDR162C, strain NBP2, active compounds read low 0.0492 | locus YDR195W, strain ref2 0.126 | locus YDR297W, strain sur2, active compounds read low 0.0575 | locus YDR318W, strain mcm21, active compounds read low 0.071 | locus YDR334W, strain swr1, active compounds read low 0.0608 | locus YDR335W, strain msn5, active compounds read low 0.0583 | locus YDR388W, active compounds read low 0.0637 | locus YDR392W, strain spt3, active compounds read low 0.0808 | locus YDR502C, strain sam2, active compounds read low 0.0753 | locus YEL003W, strain gim4, active compounds read low 0.0546 | locus YEL037C, strain rad23, active compounds read low 0.0573 | locus YEL061C, strain CIN8 (second series), active compounds read low 0.145 | locus YEL061C, strain CIN8, active compounds read low 0.05 | locus YER015W, strain faa2, active compounds read low 0.0595 | locus YER016W, strain bim1, active compounds read low 0.0608 | locus YER110C, active compounds read low 0.0879 | locus YER111C, strain swi4, active compounds read low 0.0694 | locus YER155C, strain BEM2 (second series), active compounds read low 0.0894 | locus YER155C, strain BEM2, active compounds read low 0.0691 | locus YER167W, strain BCK2, active compounds read low 0.0561 | locus YFR010W, strain ubp6, active compounds read low 0.0731 | locus YGL078C, strain dbp3, active compounds read low 0.0674 | locus YGL086W, strain mad1, active compounds read low 0.0628 | locus YGL167C, strain pmr1, active compounds read low 0.079 | locus YGL173C, strain kem1, active compounds read low 0.0675 | locus YGL227W, strain vid30, active compounds read low 0.0683 | locus YGL240W, strain doc1, active compounds read low 0.0807 | locus YGL248W, strain PDE1, active compounds read low 0.0474 | locus YGL253W, strain hxk2, active compounds read low 0.0544 | locus YGR078C, strain PAC10, active compounds read low 0.0525 | locus YGR135W, strain pre9, active compounds read low 0.0723 | locus YGR229C, strain SMI1, active compounds read low 0.0593 | locus YGR252W, strain gcn5, active compounds read low 0.146 | locus YHR013C, strain ard1, active compounds read low 0.115 | locus YHR027C, strain rpn1, active compounds read low 0.0627 | locus YHR030C, strain SLT2, active compounds read low 0.0528 and 0.107 | locus YHR079C, strain IRE1 (second series), active compounds read low 0.0637 | locus YHR079C, strain IRE1, active compounds read low 0.113 | locus YHR094C, strain hxt1, active compounds read low 0.0678 | locus YHR129C, strain ARP1, active compounds read low 0.059 | locus YHR142W, strain chs7, active compounds read low 0.0809 | locus YHR200W, strain rpn10, active compounds read low 0.0663 | locus YIL066C, strain RNR3, active compounds read low 0.051 | locus YIL073C, strain SPO22, active compounds read low 0.15 | locus YIL125W, strain kgd1, active compounds read low 0.0707 | locus YIR030C, strain dcg1, active compounds read low 0.0676 | locus YJL092W, strain hpr5, active compounds read low 0.0584 | locus YJL095W, strain BCK1 (second series), active compounds read low 0.0568 | locus YJL095W, strain BCK1, active compounds read low 0.0606 and 0.106 | locus YJL115W, strain asf1, active compounds read low 0.072 | locus YJL129C, strain trk1, active compounds read low 0.0904 | locus YJL134W, strain LCB3, active compounds read low 0.0513 | locus YJL154C, strain vps35, active compounds read low 0.0576 | locus YJL164C, strain tpk1, active compounds read low 0.0622 | locus YJL166W, strain qcr8, active compounds read low 0.0631 | locus YJL168C, strain set2, active compounds read low 0.0664 | locus YJL187C, strain SWE1 (second series), active compounds read low 0.0507 | locus YJR043C, strain POL32, active compounds read low 0.0636 | locus YJR066W, strain TOR1, active compounds read low -4.7e-05
